Assays:
Assay in all cases: pooled miR-30 sensor sort-seq; sequence = guide strand
Conditions in all cases: shRNA
[1] = biological target: TUBGCP5
[2] = biological target: TUBAL3
[3] = biological target: TUBB2B
[4] = biological target: TULP4
Further: reference of the scale not given here.

Sequence: TAGATAGACGTGAACTATCTTC
- sensor-assay potency score (higher = more potent) [1]: -0.283

Sequence: TATTGTAGTATCATTATTGATG
- sensor-assay potency score (higher = more potent) [1]: -0.448

Sequence: TAACGGTGTCCTGTCTACCTGA
- sensor-assay potency score (higher = more potent) [1]: -0.629

Sequence: TTCTCTGAGGTACCAGTGCAGA
- sensor-assay potency score (higher = more potent) [2]: -1.43

Sequence: TAACTTGACATTCATTTGCACC
- sensor-assay potency score (higher = more potent) [2]: -1.19

Sequence: TACAACTCTATACAGTATCTAC
- sensor-assay potency score (higher = more potent) [1]: -0.752

Sequence: TTCTGTTTTGATCTTGTTCTTC
- sensor-assay potency score (higher = more potent) [1]: 0.0443

Sequence: TGCATTTTCCAGCTGATCCTGT
- sensor-assay potency score (higher = more potent) [2]: -0.383

Sequence: TTCATTGTAGTAAACATTGATT
- sensor-assay potency score (higher = more potent) [3]: -0.873

Sequence: ATGCTCATCACTGATGACCTCC
- sensor-assay potency score (higher = more potent) [3]: -0.227

Sequence: TAACCGAATCCATCGTGCCTGG
- sensor-assay potency score (higher = more potent) [3]: -0.853

Sequence: TTTGTCTTATTCAACTTCTTTG
- sensor-assay potency score (higher = more potent) [4]: -1.04

Sequence: TGGATCATGAACATCATCCAGT
- sensor-assay potency score (higher = more potent) [1]: -0.749

Sequence: TTTCTGACTCTTCACTTTCTTC
- sensor-assay potency score (higher = more potent) [4]: -1.27

Sequence: ATTGTTGGCAGCATCCTCCTTT
- sensor-assay potency score (higher = more potent) [2]: 0.0651

Sequence: TAAACATTGATTCTCTCCAGCT
- sensor-assay potency score (higher = more potent) [3]: -0.472

Sequence: TAAATTAATATAGTCCATGGAA
- sensor-assay potency score (higher = more potent) [4]: -0.711

Sequence: TCGTTGTCAATGCAGTAGGTTT
- sensor-assay potency score (higher = more potent) [3]: -1.57

Sequence: TTCCACCAGCTGGTGGACCGAG
- sensor-assay potency score (higher = more potent) [3]: -1.21

Sequence: TCCATGGTAACTGCCAGTGGGG
- sensor-assay potency score (higher = more potent) [3]: -1.71

Sequence: TAGACCGAGAACTCCAGCTTAG
- sensor-assay potency score (higher = more potent) [2]: -0.779

Sequence: TTCAATTAGGTCTACATTCAAG
- sensor-assay potency score (higher = more potent) [2]: -1.3

Sequence: AACACGAAATTGTCTGGTCTGA
- sensor-assay potency score (higher = more potent) [3]: -0.953

Sequence: TTGTAGAACTTGACCATGGCAC
- sensor-assay potency score (higher = more potent) [4]: 0.0563

Sequence: TTTGTCAGCAGAGACGATGGGG
- sensor-assay potency score (higher = more potent) [2]: 0.442

Sequence: TTCAAGCACACATCCACTGGGG
- sensor-assay potency score (higher = more potent) [4]: 0.492

Sequence: TTTGTGGCTGTTGACATCCAAG
- sensor-assay potency score (higher = more potent) [1]: -1.62

Sequence: TTAATCTCTTCCAACTAGCAGC
- sensor-assay potency score (higher = more potent) [1]: -0.324

Sequence: ATGCAGTAGGTTTCATCTGTGT
- sensor-assay potency score (higher = more potent) [3]: -0.689

Sequence: TTGTCTTATTCAACTTCTTTGA
- sensor-assay potency score (higher = more potent) [4]: -0.83

— the OligoGym collection
